# Reference: PubChem BioAssay AID1159580 (chemical genetic matrix, 2015)
# In all, about 5,500 compounds went through this assay and about 2,000 (36%) were called active. Not shown: some 18% with an inconclusive outcome. The list shows a part of the results. Values without a mark were called inactive. Rule as the data show it: active = normalized growth mostly below about 0.91 (no sharp cut-off); inconclusive = no clear call, values can overlap the other calls; inactive = mostly above about 0.92.
# Assay: chemical genetic growth profiling, strain panel (AID 1159580);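 also: tested at 20 µM; growth read once vehicle control cultures reached saturation at 30 °C; 1 = growth at the plate median or of vehicle wells; lower values mean less growth of the strain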
# Settings: S. cerevisiae deletion strains, growth OD
structure (smiles),measurement,setting,value
O=C(SCc1c(Cl)cccc1Cl)c1ccc([N+](=O)[O-])o1,normalized growth,"locus YAR019C, strain CDC15, active compounds read low",0.954
same,normalized growth,"locus YBL105C, strain PKC1, active compounds read low",0.96
same,normalized growth,"locus YBR135W, strain CKS1, active compounds read low",0.968
same,normalized growth,"locus YBR136W, strain MEC1, active compounds read low",0.969
same,normalized growth,"locus YBR160W, strain CDC28, active compounds read low",0.964
same,normalized growth,"locus YDL017W, strain CDC7, active compounds read low",0.967
same,normalized growth,"locus YDL028C, strain MPS1, active compounds read low",0.969
same,normalized growth,"locus YDL101C, strain DUN1, active compounds read low",0.978
same,normalized growth,"locus YDL108W, strain KIN28, active compounds read low",0.961
same,normalized growth,"locus YDL132W, strain cdc53, active compounds read low",0.967
same,normalized growth,"locus YDL214C, strain PRR2, active compounds read low",0.456 (active)
same,normalized growth,"locus YDR052C, strain DBF4, active compounds read low",0.967
same,normalized growth,"locus YDR054C, strain cdc34, active compounds read low",0.95
same,normalized growth,"locus YDR226W, strain ADK1, active compounds read low",0.959
same,normalized growth,"locus YDR477W, strain SNF1, active compounds read low",0.295 (active)
same,normalized growth,"locus YER123W, strain YCK3, active compounds read low",0.422 (active)
same,normalized growth,"locus YER133W, strain GLC7, active compounds read low",0.553 (active)
same,normalized growth,"locus YFL009W, strain cdc4, active compounds read low",0.955
same,normalized growth,"locus YFL029C, strain CAK1, active compounds read low",0.951
same,normalized growth,"locus YFR003C, strain YPI1, active compounds read low",0.962
same,normalized growth,"locus YFR019W, strain FAB1, active compounds read low",0.612 (active)
same,normalized growth,"locus YFR028C, strain CDC14, active compounds read low",0.962
same,normalized growth,"locus YGR040W, strain KSS1, active compounds read low",0.324 (active)
same,normalized growth,"locus YGR052W, strain FMP48, active compounds read low",0.502 (active)
same,normalized growth,"locus YGR092W, strain DBF2, active compounds read low",0.221 (active)
same,normalized growth,"locus YHR030C, strain SLT2, active compounds read low",0.179 (active)
same,normalized growth,"locus YHR079C, strain IRE1, active compounds read low",0.334 (active)
same,normalized growth,"locus YHR082C, strain KSP1, active compounds read low",0.332 (active)
same,normalized growth,"locus YHR205W, strain SCH9, active compounds read low",0.0602 (active)
same,normalized growth,"locus YIL147C, strain SLN1, active compounds read low",0.972
same,normalized growth,"locus YJL095W, strain BCK1, active compounds read low",0.624
same,normalized growth,"locus YJL128C, strain PBS2, active compounds read low",0.868
same,normalized growth,"locus YJL157C, strain FAR1, active compounds read low",0.477 (active)
same,normalized growth,"locus YJR016C, strain ILV3, active compounds read low",0.965
same,normalized growth,"locus YJR066W, strain TOR1 (second series), active compounds read low",0.351 (active)
same,normalized growth,"locus YJR066W, strain TOR1, active compounds read low",0.425 (active)
same,normalized growth,"locus YKL048C, strain ELM1, active compounds read low",0.65 (active)
same,normalized growth,"locus YKL067W, strain YNK1, active compounds read low",0.652 (active)
same,normalized growth,"locus YKL101W, strain HSL1, active compounds read low",0.571 (active)
same,normalized growth,"locus YKL193C, strain SDS22, active compounds read low",0.954
same,normalized growth,"locus YKL203C, strain TOR2, active compounds read low",0.438 (active)
same,normalized growth,"locus YLR113W, strain HOG1, active compounds read low",0.4 (active)
same,normalized growth,"locus YLR133W, strain CKI1, active compounds read low",0.499 (active)
same,normalized growth,"locus YLR403W, strain SFP1, active compounds read low",0.201 (active)
same,normalized growth,"locus YML070W, strain DAK1, active compounds read low",0.547 (active)
same,normalized growth,"locus YMR001C, strain CDC5, active compounds read low",0.942
same,normalized growth,"locus YMR205C, strain PFK2 (second series), active compounds read low",0.677 (active)
same,normalized growth,"locus YMR277W, strain FCP1, active compounds read low",0.968
same,normalized growth,"locus YNL006W, strain LST8, active compounds read low",0.976
same,normalized growth,"locus YNL020C, strain ARK1, active compounds read low",0.48 (active)
same,normalized growth,"locus YNL161W, strain CBK1, active compounds read low",0.965
same,normalized growth,"locus YNL183C, strain NPR1, active compounds read low",0.438 (active)
same,normalized growth,"locus YNL207W, strain RIO2, active compounds read low",0.947
same,normalized growth,"locus YNL222W, strain SSU72, active compounds read low",0.971
same,normalized growth,"locus YNL307C, strain MCK1 (second series), active compounds read low",0.247 (active)
same,normalized growth,"locus YOL078W, strain AVO1, active compounds read low",0.963
same,normalized growth,"locus YOL136C, strain PFK27, active compounds read low",0.406 (active)
same,normalized growth,"locus YOR061W, strain CKA2, active compounds read low",0.633 (active)
same,normalized growth,"locus YOR119C, strain RIO1, active compounds read low",0.445 (active)
same,normalized growth,"locus YOR231W, strain MKK1, active compounds read low",0.578 (active)
same,normalized growth,"locus YOR329C, strain SCD5, active compounds read low",0.964
same,normalized growth,"locus YPL031C, strain PHO85, active compounds read low",0.396 (active)
same,normalized growth,"locus YPL153C, strain RAD53, active compounds read low",0.614 (active)
same,normalized growth,"locus YPL204W, strain HRR25, active compounds read low",0.371 (active)
same,normalized growth,"locus YPL209C, strain IPL1, active compounds read low",0.976
same,normalized growth,"locus YPL256C, strain CLN2, active compounds read low",0.232 (active)
same,normalized growth,"locus YPR025C, strain CCL1, active compounds read low",0.959
same,normalized growth,"locus YPR106W, strain ISR1, active compounds read low",0.985
same,normalized growth,"locus YPR111W, strain DBF20, active compounds read low",0.978
same,normalized growth,"strain NNK1, active compounds read low",0.959
same,normalized growth,"strain TSCII, active compounds read low",0.939
